T1: USP38, Q8NB14
T1 chain: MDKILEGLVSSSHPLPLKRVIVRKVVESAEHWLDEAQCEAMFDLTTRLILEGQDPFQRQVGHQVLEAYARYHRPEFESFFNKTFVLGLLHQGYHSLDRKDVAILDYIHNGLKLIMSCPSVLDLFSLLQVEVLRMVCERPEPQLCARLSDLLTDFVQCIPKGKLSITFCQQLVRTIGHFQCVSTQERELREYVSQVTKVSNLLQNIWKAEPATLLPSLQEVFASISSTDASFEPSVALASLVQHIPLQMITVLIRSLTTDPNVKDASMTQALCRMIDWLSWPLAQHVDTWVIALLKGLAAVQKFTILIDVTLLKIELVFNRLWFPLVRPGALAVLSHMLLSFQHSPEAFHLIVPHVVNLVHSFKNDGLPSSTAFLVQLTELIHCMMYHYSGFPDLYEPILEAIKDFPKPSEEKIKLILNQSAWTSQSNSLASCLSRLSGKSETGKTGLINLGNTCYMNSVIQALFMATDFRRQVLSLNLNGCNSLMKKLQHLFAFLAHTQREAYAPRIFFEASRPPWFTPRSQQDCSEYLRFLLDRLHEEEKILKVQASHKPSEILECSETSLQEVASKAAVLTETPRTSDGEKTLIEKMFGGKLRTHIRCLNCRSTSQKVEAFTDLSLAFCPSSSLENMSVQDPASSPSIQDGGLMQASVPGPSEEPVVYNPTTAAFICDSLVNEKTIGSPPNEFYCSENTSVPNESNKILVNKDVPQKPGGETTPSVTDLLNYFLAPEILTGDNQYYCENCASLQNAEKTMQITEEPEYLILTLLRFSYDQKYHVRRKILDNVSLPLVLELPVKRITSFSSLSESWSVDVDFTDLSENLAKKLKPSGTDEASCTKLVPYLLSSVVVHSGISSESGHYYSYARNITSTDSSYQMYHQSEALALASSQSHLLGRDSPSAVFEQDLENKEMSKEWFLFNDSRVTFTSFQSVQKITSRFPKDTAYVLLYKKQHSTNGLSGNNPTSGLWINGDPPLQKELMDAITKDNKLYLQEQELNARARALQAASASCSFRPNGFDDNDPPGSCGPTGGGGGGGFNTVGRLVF

B1: usp_38_diff_out_24_27_501 (protein)
chain: SAEHEKKLEKAKELLKKILELAEKAQTGDIATRIKASSEIDELFEELKKIAEEENNEELLKLLTELKTKVYAVLSGHPNAEEHLKEAKKLAEKFLEELKK
B2: usp_38_diff_out_2_113_460 (protein)
chain: DEEERKELAELYKKTILEGAEKLLKRTKKGTLSTATQIAMLGGIVHAAKEAAKLDPSVKPVLEEVIKKLKEIAELVKDKNPELYAATQKAIEEIEKILKE
B3: usp_38_diff_out_2_113_468 (protein)
chain: DPEQKKEEAQLYKDIILEGADKLLELAKKGMLTPDRTKVMLGGIVHAAREAYELDPSVKPVIEEVIEKLEEIKELVKDKNPEIAKEIEEAIEELKKILEE
B4: usp_38_diff_out_2_113_467 (protein)
chain: DPEERREEAELYRDIILEGADKLLRLAERGMLTPDRTRVMLGGIVHAAREAMELDPSTRPTIEEVIEKLERVRKLVEGKNPEIAKEVERAIEELKEILKE
B5: usp_38_diff_out_2_113_470 (protein)
chain: DPEERKKEAELYKKIILEGAEQLLRLAKKGRLTPDRTRVMLGGIVEAARRAYELDPSVKPVIEEVIKKLEEVEKLVKDKNPEVAAAIKEAIKELKKILKE
B6: usp_38_diff_out_2_113_465 (protein)
chain: EEEERARLTQLYVDTILEGSDQLLRRAKRGTLSSTTMITMIGGIVEAAREAFRLDPSVKPVLEEVAKKLAEIAEIYADKDAETAAAVKAAIAEINALIEA
B7: usp_38_diff_out_24_27_505 (protein)
chain: SEELEKALEKALKLLEDIAEDLKEAQKKGPTALFVVKRKHVDEIDKLREELEKLGPELAREVTTILLAFLNRSAADPEKREEYLKEAKEKIKEAFEKHKK
B8: usp_38_diff_out_2_113_466 (protein)
chain: DPEERAEEAALYRDIILEGAELLLRKAKKGMLTPDRTRVMLGGIVHAAEVAYELDPSVAPDIERVIEKLEEVRELVKDKNPEVAAEIEKAIEELKAILER
B9: usp_38_diff_out_24_27_503 (protein)
chain: EEERKEKIERLKKLLEEILKLLEESRTGDISVRIRASSEIDELAEEIRKILEELGNEEGLELLTEFETQVYAVLSRSPNWEEHFEKAKELAEKILELAKK
B10: usp_38_diff_out_24_27_499 (protein)
chain: EEEKQKLLKELLKKFEEILKLSEKAVGADLATRIKLSSEIDEKLEEARKLAKELGDEEIEELVTKVEIAANIVLSGSEEAEEALKEIKKLVEELKKKIEE
B11: usp_38_diff_out_24_27_502 (protein)
chain: EEEKKKKLEEIKKLLEEILALLKASQTGDIATRIKASSEIDELFEKIEKILKELGNEEGLELLTELKTQAYAVLSRSPDWQEHLAKAKELAEKIIKLAKK
B12: usp_38_diff_out_2_113_464 (protein)
chain: DPEERQRLALLLRDTVVSGADYLLEKAKKGTLSSDTIITMIGGITHAARELAALDPSAKPALEEVAKKLKEIAEIYKDKDEEVKKAVEEAIKEIEALIKA
B13: usp_38_diff_out_2_113_463 (protein)
chain: SEEERRERAEDLARIILEGSEYLLEKAKRGTLSGETMITMIGGIVHAAEEAFRLDPSVAPVIKRAIEKLKEIAELYKDKNPEVYEAIKEAIERLEKLLAE
B14: usp_38_diff_out_2_113_461 (protein)
chain: SEEERKERAEDLKEIITEGSDYLLEKAKKGTLSGDTMIVMIGGIVHAAKEAFALDPSVKPTIEEAIKKLEEIKELYKDRNPEVAKAIEDAIKELKALLAK
B15: usp_38_diff_out_24_27_500 (protein)
chain: EKEKEEKIKKVKELFEEIEKLVKESRTADIAGRIRISSEVDELFEEIRKIAKELGNEEALKLIDKAKAQAFAIISGDENWEEHLKELKKLFEEILKEFEK
B16: usp_38_diff_out_24_27_504 (protein)
chain: SEEHEKKLEELKKLLEEILKLLEESKTGDISVRIKASSEIDELFKEIEKILKELGNEEGLKLLKEFKTQAYAVLSRSPDWEEHLKKAKELAKKILELVEK

Molecular target: T1, USP38, Q8NB14
Test: median log2 fold change of GCK-ALFA target abundance (FLAG IP / Myc IP barcode read proportion) (log2 ratio); each designed protein is fused to an ALFA-tag nanobody in HEK293 cells to bring the named protein to FLAG-tagged glucokinase (GCK); Myc marks an untargeted standard; higher = target protein stabilised (more abundant)
Conditions: target protein: 3xFLAG-MCP-GCK-ALFA reporter; HEK293 landing pad (RPLP)
Outline: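 HEK293 landing-pad cells received a recombined binder library fused to the ALFA nanobody and were induced with 2 μg mL^−1 doxycycline, then transfected with a plasmid encoding a FLAG-tagged target and a Myc-tagged standard. Lysates were collected after 48 h for anti-FLAG and anti-Myc immunoprecipitation, and the circular RNA barcodes were reverse transcribed, amplified and sequenced. Target abundance for each binder is the median log2 ratio of FLAG to Myc barcode read proportions. Barcodes had to reach a proportion of at least 10^−7 in both replicates, each binder needed at least 3 barcodes per replicate, a pseudocount of 10^−6 was applied, and the two replicates were pooled.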

Binder	median log2 fold change
B1	0.157
B2	0.123
B3	0.211
B4	0.0135
B5	0.141
B6	0.0889
B7	0.427
B8	-0.156
B9	-0.574
B10	0.204
B11	0.548
B12	0.0135
B13	-0.229
B14	-0.00144
B15	0.364
B16	0.3

Source: the supplement of paper PMC12632987
